Kir21 block: inhibitors of mouse Kir2.1 inward-rectifier potassium channel; Inward rectifier potassium channel 2 (Mus musculus), P35561; AID 1672, 2009; B-score at 10 µM; HEK293-Kir2.1, FluxOR thallium flux fluorescence; active compounds read low; 310,000 compounds, 0.85% hits;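 active = fluorescence ratio B-score at or below minus 3 SD of library scores, with starting-brightness B-score within 2 SD, cut at about -4.2 in these data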;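 also: channel flux triggered by added potassium and thallium sulfate stimulus; B-score of peak minus minimum fluorescence over baseline after thallium stimulus; more negative B-score means stronger Kir2.1 block with less thallium influx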
Target sequence (P35561 whole entry, looked up): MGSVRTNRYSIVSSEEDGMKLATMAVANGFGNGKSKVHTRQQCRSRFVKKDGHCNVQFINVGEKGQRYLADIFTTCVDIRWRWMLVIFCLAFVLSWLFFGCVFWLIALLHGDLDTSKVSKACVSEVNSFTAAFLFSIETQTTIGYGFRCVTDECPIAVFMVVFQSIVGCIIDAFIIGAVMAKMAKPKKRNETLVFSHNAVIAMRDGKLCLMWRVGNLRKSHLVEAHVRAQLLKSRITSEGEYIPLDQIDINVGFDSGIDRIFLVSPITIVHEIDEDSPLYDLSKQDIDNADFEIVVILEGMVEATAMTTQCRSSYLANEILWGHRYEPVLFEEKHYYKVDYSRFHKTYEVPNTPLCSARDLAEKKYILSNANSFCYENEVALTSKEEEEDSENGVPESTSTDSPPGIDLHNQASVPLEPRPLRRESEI
KCNK3 block: human KCNK3 channel inhibitors, primary screen, CHO cells, FluxOR thallium flux, B-score. 340,000 compounds, 0.84% hits. B-score at 10 µM. FluxOR fluorescence; active compounds read low. Potassium channel subfamily K member 3 (Homo sapiens), O14649;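 active = B-score under library mean minus 4 SD, starting fluorescence ratio at most library mean plus 5 SD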;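 also: more negative B-score means stronger inhibition of thallium flux through KCNK3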
TMEM16A act: TMEM16A chloride channel activators or potentiators, primary screen, cell-based, HTS | Anoctamin-1 (Mus musculus), Q8BHY3 | HEK293 TMEM16A/YFP-H148Q/I152L, iodide quench fluorescence; active compounds read low | B-score at 10 µM | 340,000 compounds, 0.3% hits | AID 623877, 2012;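 active = fluorescence-ratio B-score plate-corrected deviation score at least 3 library SD below zero, with starting fluorescence score within 5 deviations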;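 also: channel opened by trigger with iodide after compound preincubation; score built on the fluorescence ratio of max minus min over baseline; more negative score means more quench and so TMEM16A activation or potentiation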
ANO1 block: TMEM16A chloride channel inhibitors, primary screen, cell-based, HTS | Anoctamin-1 (Mus musculus), Q8BHY3 | HEK293 TMEM16A/YFP iodide influx fluorescence, ionomycin | normalized B-score (activity score, 25-100; higher = stronger inhibition) at 10 µM | 310,000 compounds, 1.2% hits;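 active = ratio plate-corrected score three or more library SD toward inhibition, starting fluorescence score within five deviations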;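 also: score derived from kinetic fluorescence span divided by baseline fluorescence per well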
KCNK9 inh: KCNK9 potassium channel inhibitors, primary screen, HEK293 cells, thallium flux; FluxOR thallium flux fluorescence; active compounds read low; B-score at 10 µM; 310,000 compounds, 1.2% hits; AID 488922, 2010;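 active = ratio B-score over 3 SD below the library mean, with starting fluorescence within 5 SD of its mean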;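 also: negative B-score means less thallium flux so channel inhibition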
KCNK9 block conf: KCNK9 potassium channel inhibitors, confirmation, HEK293 cells, thallium flux, duplicate; shares compounds with KCNK9 inh; inhibition, % at 10 µM; FluxOR thallium flux fluorescence; 4,900 compounds, 43% hits;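 active = thallium signal inhibited by more than 5 SD of the compound-free buffer control wells, on both duplicate plates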;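 also: 0% = assay buffer control wells without compound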
Kir21 sel: mouse Kir2.1 channel inhibition, confirmation, selectivity assay for KCNK9 modulator project, cell-based, HEK293, thallium flux | inhibition, % at 10 µM | shares compounds with KCNK9 inh | 4,900 compounds, 4% hits | Kir2.1 cells, FluxOR thallium flux fluorescence | AID 492993, 2010;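 active = thallium signal drop more than 5 SD beyond the mean of the no-compound control wells, seen in both duplicate plates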;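 also: signal is fluorescence rise after thallium addition divided by baseline fluorescence; plate controls were assay buffer only for no effect and full block by chlorpromazine control for full effect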
HEK293 Tl ctr: thallium flux in non-induced HEK293 cells, confirmation, counter-screen for KCNK9 inhibitor project, cell-based, second counter screen, non-induced KCNK9-HEK293; shares compounds with KCNK9 inh; FluxOR thallium flux; inhibition, % at 10 µM; 4,900 compounds, 40% hits; AID 492997, 2010;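 active = thallium signal drop beyond 5 SD of the untreated control mean, on both duplicate plates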;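 also: plate controls were buffer only IC0 wells for no effect and SID17386958 at its maximal inhibitory level for full effect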
* marks the source's active call; other numbers are inactive results. Sampled rows, rich in hits. Any-hit rate of the full collection: about 3.5%.

What do the screens show for `Cc1ccccc1CN1CCN(S(=O)(=O)c2ccc(Cl)s2)CC1`?
Kir21 block: 0.03; KCNK3 block: inactive; TMEM16A act: inactive; ANO1 block: inactive; KCNK9 inh: inactive; KCNK9 block conf: inactive; Kir21 sel: inactive; HEK293 Tl ctr: 29%*

What do the screens show for `N#CN1CCC(NS(=O)(=O)c2ccc(C(F)(F)F)cc2)C1` (configuration not stated)?
KCNK3 block: inactive; TMEM16A act: inactive

Results for COc1ccc(/C=C/C(=O)C2CC2)cc1COc1c(C)cccc1C ?
Kir21 block: -0.46; KCNK3 block: inactive; TMEM16A act: inactive; ANO1 block: inactive; KCNK9 inh: -11*; KCNK9 block conf: 48%*; Kir21 sel: inactive; HEK293 Tl ctr: inactive

What do the screens show for `CCOC(=O)COc1cc(-n2c(=S)[nH]c3cc(OC)c(OC)cc3c2=O)c(Cl)cc1Cl`?
Kir21 block: 0.52; KCNK3 block: inactive; TMEM16A act: inactive; ANO1 block: inactive; KCNK9 inh: -13*; KCNK9 block conf: 54%*; Kir21 sel: inactive; HEK293 Tl ctr: inactive

Results for Cc1ccc([N+](=O)[O-])cc1NC(=O)CN(C(=O)c1ccccc1Cl)C1CCCCC1 ?
Kir21 block: 0.17; KCNK3 block: inactive; TMEM16A act: inactive; ANO1 block: inactive; KCNK9 inh: -9.6*; KCNK9 block conf: 50%*; Kir21 sel: inactive; HEK293 Tl ctr: inactive

What do the screens show for `c1ccc2cc(OCCOCCOc3ccc4ccccc4c3)ccc2c1`?
Kir21 block: -0.73; KCNK3 block: inactive; TMEM16A act: inactive; ANO1 block: inactive; KCNK9 inh: inactive; KCNK9 block conf: inactive; Kir21 sel: inactive; HEK293 Tl ctr: inactive

What do the screens show for `O=C1N/C(=N/N=C/c2ccco2)SC1Cc1ccccc1` (configuration not stated)?
Kir21 block: 0.88; KCNK3 block: inactive; TMEM16A act: inactive; ANO1 block: inactive; KCNK9 inh: inactive

How did Cc1ccc(NC2CCCN(C(=O)c3cccs3)C2)cc1C (configuration not stated) do in these assays?
Kir21 block: -2.2; KCNK3 block: inactive; TMEM16A act: inactive; ANO1 block: inactive; KCNK9 inh: inactive; KCNK9 block conf: inactive; Kir21 sel: inactive; HEK293 Tl ctr: inactive

How did CC(C)OC(=O)c1cn(-c2ccccc2)nc1-c1ccc2c(c1)OCCO2 do in these assays?
Kir21 block: 0.01; KCNK3 block: inactive; TMEM16A act: inactive; ANO1 block: inactive; KCNK9 inh: inactive; KCNK9 block conf: inactive; Kir21 sel: inactive; HEK293 Tl ctr: inactive

What do the screens show for `Cc1cc(Cl)ccc1C(=O)C1CCCN(C(=O)c2cc(C(C)C)no2)C1` (configuration not stated)?
Kir21 block: -0.61; KCNK3 block: inactive; TMEM16A act: inactive; ANO1 block: inactive; KCNK9 inh: inactive; KCNK9 block conf: inactive; Kir21 sel: inactive; HEK293 Tl ctr: inactive

Results for CC(C)c1ccc(NC(=O)c2snc3ccc(Cl)cc23)cc1 ?
Kir21 block: 0.62; KCNK3 block: inactive; TMEM16A act: inactive; ANO1 block: inactive; KCNK9 inh: inactive

Results for COc1ccc(C(=O)CSc2ccc(-c3ccc(C)cc3)nn2)cc1 ?
Kir21 block: 0.76; KCNK3 block: inactive; TMEM16A act: inactive; ANO1 block: inactive; KCNK9 inh: inactive; KCNK9 block conf: inactive; Kir21 sel: inactive; HEK293 Tl ctr: inactive

How did COc1cc(CN2CCN(Cc3ccc(C(F)(F)F)cc3)CC2)cc(OC)c1OC do in these assays?
Kir21 block: 1.2; KCNK3 block: inactive; TMEM16A act: inactive; ANO1 block: inactive; KCNK9 inh: inactive; KCNK9 block conf: inactive; Kir21 sel: inactive; HEK293 Tl ctr: inactive

What do the screens show for `COc1ccc(N2CCN(C(c3ccc4ncccc4c3)c3nnnn3C(C)C)CC2)cc1` (configuration not stated)?
Kir21 block: 0.28; KCNK3 block: inactive; TMEM16A act: inactive; ANO1 block: inactive; KCNK9 inh: inactive

How did COc1ccc(C(=O)C2CCCN(C(=O)c3cc(C4CC4)[nH]n3)C2)c(C)c1 (configuration not stated) do in these assays?
Kir21 block: 0.11; KCNK3 block: inactive; TMEM16A act: inactive; ANO1 block: inactive; KCNK9 inh: inactive

How did CCN(CC(=O)Nc1cc(S(=O)(=O)N2CCCCC2)ccc1Cl)Cc1ccccc1 do in these assays?
Kir21 block: -1.5; KCNK3 block: inactive; TMEM16A act: inactive; ANO1 block: inactive; KCNK9 inh: inactive; KCNK9 block conf: inactive; Kir21 sel: inactive; HEK293 Tl ctr: inactive

Results for O=C(N/N=C/c1cc2cc3c(cc2nc1Cl)OCO3)c1ccncc1 ?
Kir21 block: 0.77; KCNK3 block: inactive; TMEM16A act: inactive; ANO1 block: inactive; KCNK9 inh: inactive

Results for Cc1ccc2c(CN3CCCCC3)cc(=O)oc2c1C ?
Kir21 block: -0.78; KCNK3 block: inactive; TMEM16A act: inactive; ANO1 block: inactive; KCNK9 inh: inactive; KCNK9 block conf: inactive; Kir21 sel: inactive; HEK293 Tl ctr: inactive

How did C=CCSc1nc2c(c(=N)n1CC=C)C1CCCC1S2 (configuration not stated) do in these assays?
Kir21 block: -0.31; KCNK3 block: inactive; TMEM16A act: inactive; ANO1 block: inactive; KCNK9 inh: -18*; KCNK9 block conf: inactive; Kir21 sel: inactive; HEK293 Tl ctr: 36%*

Results for COC1CCCN(Cc2nc(Cc3ccccc3F)no2)C1 (configuration not stated) ?
Kir21 block: 0.83; KCNK3 block: inactive; TMEM16A act: inactive; ANO1 block: inactive; KCNK9 inh: inactive

What do the screens show for `CC(C)(C)c1ccccc1OCCCCCNCCO`?
Kir21 block: -3.3; KCNK3 block: inactive; TMEM16A act: inactive; ANO1 block: inactive; KCNK9 inh: inactive

What do the screens show for `COc1cccc(NC(=O)CN(C)C(=O)CCCc2nc3ccccc3s2)c1`?
Kir21 block: 0.32; KCNK3 block: inactive; TMEM16A act: inactive; ANO1 block: inactive; KCNK9 inh: inactive

Screening data from PubChem BioAssay.
